Measured values published in PubChem BioAssay (NCATS).
Records with an inconclusive call do not appear. Unmarked numbers belong to inactive results. The source made the active and inactive calls. The call rests on the fitted dose curve; in most records, active means well fitted inhibition curve with a large enough effect; inconclusive means small, poorly fitted or top-dose-only effect; inactive means flat fitted curve, though single readings scatter.

tested on: CP203; assay: qHTS profiling for inhibitors of Plasmodium falciparum proliferation (AID 504749); further: nearly all actives have a fitted effect of over 60% in size;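 on activity, negative = inhibition: 0% = DMSO vehicle and full inhibition = artemisinin control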; conditions: P. falciparum in erythrocytes, SYBR Green DNA, 72 h; series mostly up to 28.7 µM; activity, negative = inhibition: at the top concentration
From the text: NIH National Institute of Allergy and Infectious Diseases [NIAID] NIH Chemical Genomics Center [NCGC] MLPCN Grant: None Assay Provider: Xinzhuan Su, NIAID NCGC Assay Overview: Plasmodium falciparum is a virulent malarial parasite that kills 1-2 million people worldwide each year. Transmitted by mosquitoes, the sporozoite form of the parasite enters the blood stream to infect hepatocytes, where they become merozoites that infect red blood cells (erythrocytes). Within erythrocytes, merozoites begin a […] cycle of growth and division, after which the parasite is released to infect new red blood cells. Gametocytes, which form within erythrocytes as well, circulate in the bloodstream and are ingested by the mosquito, thereby completing the life cycle. To profile malarial isolates for differential chemical responses and to identify inhibitors of malarial growth, an assay that measures P. falciparum growth and replication within erythrocytes was employed. This assay uses a DNA binding fluorescent dye (SYBR Green) to detect parasite DNA following cell lysis. Because mature erythrocytes lack DNA, only Plasmodium-derived DNA is detected.
NCGC Assay Protocol Summary: The SYBR Green viability assay was adapted from a method described previously (Plouffe et al., 2008). For screening 3 ul culture medium was dispensed into 1536 well black clear bottom plates (Aurora Biotechnologies) using a Multidrop Combi (Thermo Fisher Scientific Inc.), 23 nL compounds in DMSO were added by a pin tool (Kalypsys), and 5 ul of erythrocytes infected with P. falciparum (0.3% parasitemia, 2.5% hematocrit final concentration) were added. The plates were incubated at 37 C in a humidified incubator in 5% CO2 for 72 h, and 2 ul lysis buffer (20 mM Tris HCl, 10 mM EDTA, 0.16% saponin, 1.6% triton X, 10X SYBR Green I supplied as 10,000X […] by Invitrogen) was added to each well. The plates were mixed for 25 sec with gentle shaking and incubated overnight at room temperature in the dark. The following morning, fluorescence intensity at 485(14) nm excitation and 535(25) nm emission wavelengths was measured on an EnVision (Perkin Elmer) plate reader. Plate reads were normalized relative to the control inhibitor (0.29 uM artemisinin) and vehicle (DMSO) wells present on each plate and then corrected by an algorithm using vehicle-only control plates at the beginning and end of the compound plate stack.
Potency means the concentration at half of the fitted maximal effect.

Row | Structure (SMILES) | activity, negative = inhibition | Potency
1 | Nc1ccccc1C(=O)O | 1.37% | 
2 | C[C@]12CC[C@@H]3c4ccc(OC(=O)N(CCCl)CCCl)cc4CC[C@H]3[C@@H]1CC[C@@H]2O | -2% | 
3 | NNc1ccccc1 | -8.81% | 
4 | CN1C(=O)CC(=O)N(c2ccccc2)c2cc(Cl)ccc21 | 2.2% | 
5 | CCCCC/C=C\C/C=C\C/C=C\C/C=C\CCCC(=O)NCC(=O)O | 6.81% [at 2.67 µM] | 
6 | CCCC(C)(COC(N)=O)COC(N)=O | 1.92% | 
7 | Nc1ccc([As](=O)(O)O)cc1 | -6.91% | 
8 | CN1C(=O)CCS(=O)(=O)C1c1ccc(Cl)cc1 (stereo not given) | 9.76% | 
9 | O=C1c2ccccc2C(=O)C1C(=O)C(c1ccccc1)c1ccccc1 | 7.96% | 
10 | CCCCCCC(=O)CCCCCC/C=C/C[C@@H](O)[C@H](O)[C@@](N)(CO)C(=O)O | 2.28% | 
11 | Cc1nnc2n1-c1ccc(Cl)cc1C(c1ccccc1)=NC2 | 0.502% | 
12 | COP(=S)(OC)Oc1ccc(SC)c(C)c1 | -4.19% | 
13 | COP(=S)(OC)Oc1ccc(S(=O)(=O)N(C)C)cc1 | 4.12% | 
14 | CN1C(=O)NC(=O)C(C)(C2=CCCCC2)C1=O (stereo not given) |  | inactive
15 | CN1C[C@H](C(=O)N[C@]2(C)O[C@@]3(O)[C@@H]4CCCN4C(=O)[C@H](Cc4ccccc4)N3C2=O)C=C2c3cccc4[nH]cc(c34)C[C@H]21 |  | 4.26 µM (active)
16 | COc1ccc2c(c1OC)C(=O)O[C@H]2[C@@H]1c2cc3c(cc2CCN1C)OCO3 | -8.53% | 
17 | CC(C)=CC1C(C(=O)OCN2C(=O)C3=C(CCCC3)C2=O)C1(C)C (stereo not given) | 0.0652% | 
18 | Cc1ncsc1CCCl | 12.5% | 
19 | CCC1(CC)C(=O)C=CNC1=O | -2.36% | 
20 | O=C1Nc2ccc(Cl)cc2C(c2ccccc2Cl)=NC1O (stereo not given) | 4.36% | 

Row | Structure (SMILES) | activity, negative = inhibition | Potency
21 | C=C(C)[C@H]1CN[C@H](C(=O)O)[C@H]1CC(=O)O | -4.7% | 
22 | CCOC(=O)CC(SP(=S)(OC)OC)C(=O)OCC (stereo not given) | -0.0501% | 
23 | O=c1[nH]oc2c1CCNC2 | 6.96% | 
24 | O=P1(N(CCCl)CCCl)NCCCO1 (stereo not given) | 4.87% | 
25 | NC(=O)c1cc([N+](=O)[O-])cc([N+](=O)[O-])c1 | -4.44% | 
26 | O=C1CN=C(c2ccccc2)c2cc([N+](=O)[O-])ccc2N1 | -1.57% | 
27 | Nc1nc(N)nc(NC2CC2)n1 | 0.336% | 
28 | C=CCN1C[C@H](C)N([C@H](c2ccc(C(=O)N(CC)CC)cc2)c2cccc(OC)c2)C[C@H]1C | 4.3% | 
29 | COP(=S)(OC)SCN1C(=O)c2ccccc2C1=O | 15.3% | 
30 | C[C@]12CCC(=O)C=C1CC[C@@H]1[C@@H]2CC[C@]2(C)C(=O)CC[C@@H]12 | 5.73% | 
31 | O=c1oc2ccccc2c(O)c1Cc1c(O)c2ccccc2oc1=O | 1.2% [at 12.8 µM] | 
32 | COc1c2c(cc3c1OCO3)CCN(C)C2 | 0.88% [at 12.8 µM] | 
33 | Oc1ccc(Cl)cc1 | -1.87% | 
34 | c1ccc2c(c1)sc1ccccc12 | 8.01% | 
35 | Clc1cccc(SC2CCNCC2)n1 | 9.16% | 
36 | Clc1ccc2c(c1)C(c1ccccc1)=NCc1nncn1-2 | 0.585% | 
37 | CN1C(=O)C(O)N=C(c2ccccc2)c2cc(Cl)ccc21 (stereo not given) | 0.451% | 
38 | CCCCCCCCCC(=O)O[C@H]1CC[C@H]2[C@@H]3CCC4=CC(=O)CC[C@@H]4[C@H]3CC[C@]12C | 0.577% | 
39 | COC1CC(=C(c2cccs2)c2cccs2)C[N+](C)(C)C1 (stereo not given) |  | 12 µM (active)
40 | CN1C(=O)COc2c(C(=O)NC3CN4CCC3CC4)cc(Cl)cc21 (stereo not given) | 2.6% | 
